This note sets out measurements from PubChem BioAssay.

The source made the active and inactive calls.

Assay [1] is described as follows: optical density shifts of acrAB sulA E. coli – strain DRC41, OD650, 48 h, E. coli filamentation inducer project, primary screen (AID 1152).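 Also: E. coli MC1000 strain DRC41 lacking acrAB efflux pump and sulA.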 The settings on record: higher = more signal, called active from +8 up or from −8 down.
The nature of assay [2]: probe aLefty1 binding on compound microarray – biochemical, small-molecule microarray, 635/667 nm fluorescence, primary screen (AID 1153).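 Also: score merges spot fluorescence with signal-to-noise ratio from the scanned slide images.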 The settings on record: higher = more signal.
Assay [3] in a line: plasmodial surface anion channel blockers, osmotic lysis – cell-based, P. falciparum Indochina, OD700, 1 h, primary screen (AID 1154). The settings on record: P. falciparum Indochina infected RBC osmotic lysis, higher = more signal, called active from +8 up or from −8 down.
The nature of assay [4]: plasmodial surface anion channel blockers, osmotic lysis – cell-based, P. falciparum Indochina, OD700, 2 h, primary screen (AID 1155).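 Also: lysis reports solute entry through the parasite surface anion channel PSAC.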 The following applies: P. falciparum Indochina infected erythrocytes, higher = more signal, called active from +8 up or from −8 down.
Assay [5] is described as follows: changes in parasitized red cell lysis, either direction – P. falciparum Indochina, OD700, 3 h, PSAC antagonist project, primary screen (AID 1156). The settings on record: P. falciparum-infected erythrocytes, osmotic lysis, higher = more signal, called active from +8 up or from −8 down.
The nature of assay [6]: plasmodial surface anion channel blockers, osmotic lysis – cell-based, P. falciparum Indochina, OD700, 18 h, primary screen (AID 1157). The following applies: P. falciparum Indochina infected erythrocytes, osmotic lysis OD700, 18 h; higher = more signal, called active from +8 up or from −8 down.
Assay [7] is described as follows: S6 kinase pathway phospho-S6 level changes – cell-based, A549, cytoblot, luminescence, serum-stimulated, primary screen (AID 1158).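 Also: serum-stimulated A549 lung adenocarcinoma cells; signal is phosphorylated S6 detected by cytoblot immunostaining with HRP secondary.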 The settings on record: 5 h, higher = more signal.
Assay [8] has as its target NADPH oxidase 2 (Homo sapiens) (UniProt P04839). The assay is described as follows: compounds shifting NOX2 Amplex Red fluorescence – cell-based, HEK293-NOX2, PMA-stimulated, NOX inhibitor project, primary screen (AID 1159). Also: test concentration not given here. The following applies: 45 min, higher = more signal, called active from +8 up or from −8 down.
Assay [9] has as its target NADPH oxidase 4 (Homo sapiens) (UniProt Q9NPH5). The assay is described as follows: compounds shifting NOX4 Amplex Red fluorescence – cell-based, HEK293-NOX4, tetracycline-induced, NOX inhibitor project, primary screen (AID 1160). The following applies: HEK293-NOX4, Amplex Red H2O2 fluorescence, 45 min; higher = more signal, called active from +8 up or from −8 down.
The target in assay [10] is NADPH oxidase 5 (Homo sapiens) (UniProt Q96PH1). The assay is described as follows: compounds shifting NOX5 Amplex Red fluorescence – cell-based, HEK293-NOX5, NOX inhibitor project, primary screen (AID 1161). The following applies: HEK293-NOX5, ionomycin, 45 min, higher = more signal.
Chain of NADPH oxidase 5 (Homo sapiens) (Q96PH1 whole entry, looked up): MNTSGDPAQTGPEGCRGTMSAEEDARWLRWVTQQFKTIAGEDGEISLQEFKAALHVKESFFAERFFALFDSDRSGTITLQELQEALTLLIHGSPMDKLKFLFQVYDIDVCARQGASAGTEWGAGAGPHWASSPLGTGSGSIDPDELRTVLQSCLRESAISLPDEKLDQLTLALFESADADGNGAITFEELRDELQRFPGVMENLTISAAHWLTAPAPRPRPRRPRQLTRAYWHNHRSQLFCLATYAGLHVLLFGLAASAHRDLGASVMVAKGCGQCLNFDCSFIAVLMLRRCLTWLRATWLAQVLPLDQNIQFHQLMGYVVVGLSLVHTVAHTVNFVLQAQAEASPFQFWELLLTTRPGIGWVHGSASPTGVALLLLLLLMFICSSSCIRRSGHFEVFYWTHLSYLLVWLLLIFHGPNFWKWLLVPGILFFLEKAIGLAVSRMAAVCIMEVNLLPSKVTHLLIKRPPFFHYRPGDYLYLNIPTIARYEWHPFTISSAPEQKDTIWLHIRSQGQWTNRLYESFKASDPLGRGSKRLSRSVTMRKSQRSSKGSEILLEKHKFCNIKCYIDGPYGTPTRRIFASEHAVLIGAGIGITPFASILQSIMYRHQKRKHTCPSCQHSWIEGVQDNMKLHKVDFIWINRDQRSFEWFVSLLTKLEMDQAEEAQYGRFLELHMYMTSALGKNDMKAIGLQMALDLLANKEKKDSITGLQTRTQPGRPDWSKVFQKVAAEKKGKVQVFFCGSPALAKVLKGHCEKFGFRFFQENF

Chain of NADPH oxidase 2 (Homo sapiens) (P04839 whole entry, looked up): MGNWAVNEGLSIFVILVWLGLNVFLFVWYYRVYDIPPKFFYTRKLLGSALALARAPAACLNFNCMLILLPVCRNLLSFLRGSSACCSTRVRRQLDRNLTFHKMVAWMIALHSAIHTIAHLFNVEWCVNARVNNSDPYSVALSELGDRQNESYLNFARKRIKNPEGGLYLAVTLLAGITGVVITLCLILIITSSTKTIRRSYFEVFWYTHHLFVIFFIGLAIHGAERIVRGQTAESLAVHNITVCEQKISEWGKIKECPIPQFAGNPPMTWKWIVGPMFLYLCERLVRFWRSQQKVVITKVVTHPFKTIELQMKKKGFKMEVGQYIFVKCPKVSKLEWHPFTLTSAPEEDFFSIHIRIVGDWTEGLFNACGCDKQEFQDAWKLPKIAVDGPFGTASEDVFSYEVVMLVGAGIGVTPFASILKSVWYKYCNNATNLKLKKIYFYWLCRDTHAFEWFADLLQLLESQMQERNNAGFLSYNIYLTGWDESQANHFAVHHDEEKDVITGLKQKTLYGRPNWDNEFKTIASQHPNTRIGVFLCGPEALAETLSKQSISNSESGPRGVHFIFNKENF
Chain of NADPH oxidase 4 (Homo sapiens) (Q9NPH5 whole entry, looked up): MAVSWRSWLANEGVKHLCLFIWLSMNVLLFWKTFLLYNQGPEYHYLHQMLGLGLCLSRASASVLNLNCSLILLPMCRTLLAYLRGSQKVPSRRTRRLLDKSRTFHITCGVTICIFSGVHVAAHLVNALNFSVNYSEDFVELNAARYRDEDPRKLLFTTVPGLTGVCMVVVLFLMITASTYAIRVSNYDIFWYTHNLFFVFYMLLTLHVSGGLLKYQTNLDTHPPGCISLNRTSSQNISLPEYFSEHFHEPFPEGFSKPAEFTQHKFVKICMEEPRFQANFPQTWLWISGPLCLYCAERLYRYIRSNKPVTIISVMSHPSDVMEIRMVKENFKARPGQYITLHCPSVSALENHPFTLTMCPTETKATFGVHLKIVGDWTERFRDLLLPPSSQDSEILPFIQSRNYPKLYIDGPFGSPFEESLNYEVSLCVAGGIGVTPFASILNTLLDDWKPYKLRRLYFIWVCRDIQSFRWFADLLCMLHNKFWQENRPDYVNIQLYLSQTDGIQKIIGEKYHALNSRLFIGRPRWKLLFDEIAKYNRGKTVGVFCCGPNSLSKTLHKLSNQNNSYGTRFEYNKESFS

For `CCCCCN1CC=CC23O[C@@H]4/C=C\CCCOC(=O)C4[C@H]2C(=O)N(CCCCCCO)[C@@H]3C1=O` (stereo not given in full), the z-score in [1] is 2.24 (inactive); in assay [3], 2.25 (inactive); in [4] it was 0.753 (inactive); in [5] it was -0.387 (inactive); in assay [6], 0.158 (inactive); in [7], 5.32. Moreover, the z-score is 0.876 (inactive) in [8], 0.243 (inactive) in assay [9] and 1.75 in assay [10]. Further, the composite z-score in assay [2] was -0.146.

Regarding `Cc1ccc(S[C@]2(C(=O)NC3CC3)CC(=O)N(C3CCCCC3)[C@@H]2c2ccc(CO)cc2I)cc1`, the z-score is 0.639 (inactive) in assay [1]; 6.07 (inactive) in assay [3]; 0.898 (inactive) in [4]; -0.0504 (inactive) in [5]; 0.427 (inactive) in assay [6]; -0.208 in assay [7]. Besides, the z-score in assay [8] was 0.655 (inactive); in [9], -0.194 (inactive); in assay [10] it was 1.38. In addition, in assay [2], the composite z-score amounted to 0.112.

Turning to `C=CCOC(=O)[C@H]1[C@@H]2C(=O)O[C@@H](c3ccccc3)[C@@H](c3ccccc3)N2[C@@H](c2ccc(OCCOC(=O)[C@@H]3C[C@@H]4C(=O)N5CCC[C@H]5C(=O)N4[C@@H]3c3ccc(O)cc3)cc2)[C@]12C(=O)Nc1ccccc12`, the z-score in assay [1] is 0.891 (inactive); in [3], 2.72 (inactive); in [4], 1.04 (inactive); in assay [5] it was 2.96 (inactive); in assay [6], 0.668 (inactive); in assay [7], 0.193. Further, the z-score was 1.64 (inactive) in [8], 1.21 (inactive) in assay [9] and 1.57 in assay [10]. Also, the composite z-score in assay [2] came to 0.137.

Take `COCCOC(=O)N1C(=O)[C@@]2(c3cc(C#CCC(C(=O)OC)C(=O)OC)ccc31)[C@H](C(=O)N1CCN(c3ncccn3)CC1)[C@H]1C(=O)O[C@H](c3ccccc3)[C@H](c3ccccc3)N1[C@@H]2c1ccc(OCCO)cc1`: the z-score in assay [1] is 3.02 (inactive); in assay [3] it was 17.3 (active); in assay [4] it was 3.12 (inactive); in assay [5], -0.153 (inactive); in assay [6] it was 0.857 (inactive); in [7] it was 2.2. The z-score in assay [8] is 1.41 (inactive); in [9] it was 1.43 (inactive); in assay [10] it was 0.897. The compound also had a composite z-score in assay [2] of -0.0511.

On to `O=C1N(CCS(=O)(=O)c2ccccc2)c2ccccc2C[C@@]12COC(c1ccc(OCCCO)cc1)=N2`, for which the z-score was -2.43 (inactive) in assay [1]; 23.6 (active) in assay [3]; 8.71 (active) in assay [4]; 2.58 (inactive) in [5]; 0.764 (inactive) in assay [6]; -0.616 in [7]. Further, the z-score was 0.759 (inactive) in [8], 1.04 (inactive) in assay [9] and -0.312 in [10]. For the same compound, the composite z-score in assay [2] is 0.0804.

As for `COc1ccc([Si](C)(C)[C@H]2[C@H](CCn3cc([C@H](O)c4ccccc4)nn3)O[C@@]3(C(=O)N(Cc4cccc(N5CCC5=O)c4)c4ccccc43)[C@@H]2C)cc1`, the z-score in [1] was 2.02 (inactive); in assay [3] it was 9.44 (active); in assay [4], 0.475 (inactive); in assay [5], -0.272 (inactive); in assay [6], -0.87 (inactive); in [7], 1.77. Moreover, the z-score in assay [8] is 0.0292 (inactive); in assay [9], 1.09 (inactive); in [10], 2.04. The composite z-score in assay [2] turned out to be 0.167.

For `COCCOC(=O)N1C(=O)[C@@]2(c3cc(C#Cc4ccc(OC)cc4)ccc31)[C@H](C(=O)N1CCN(c3ncccn3)CC1)[C@H]1C(=O)O[C@H](c3ccccc3)[C@H](c3ccccc3)N1[C@@H]2c1ccc(O)cc1`, the z-score in [1] was 0.831 (inactive); in assay [3], 1.39 (inactive); in assay [4] it was -0.306 (inactive); in assay [5], -0.119 (inactive); in assay [6] it was -0.541 (inactive); in [7] it was 1.59. Further, the values for the z-score in assay [8], in assay [9] and in assay [10] were 0.586 (inactive), 0.19 (inactive) and 1.98, respectively. Also, the composite z-score in assay [2] was found to be 0.0773.

Take `CS(=O)(=O)CCOC(=O)C1=CC(CCCO)=CC(c2cccs2)N(Cc2cc3c(cc2Br)OCO3)C=C1C(=O)OCCS(C)(=O)=O` (stereo not given): the z-score in assay [1] is 0.702 (inactive); in [3] it was 5.62 (inactive); in assay [4] it was 0.944 (inactive); in assay [5], 1.85 (inactive); in assay [6], 0.479 (inactive); in assay [7] it was 0.252. The z-score is -2.11 (inactive) in [8], -1.1 (inactive) in assay [9] and -1.41 in [10]. The compound also yielded a composite z-score in assay [2] of -0.0767.

As for `O=C1OCCC=C[C@H]2OC34C=CCN(Cc5ccccc5)C(=O)[C@H]3N(CCCO)C(=O)[C@@H]4C12` (stereo not given in full), the z-score in assay [1] was 2.94 (inactive); in [3] it was 0.64 (inactive); in assay [4], -0.306 (inactive); in assay [5], 0.739 (inactive); in assay [6], -0.996 (inactive); in assay [7], 0.84. The z-score is -1.96 (inactive) in assay [8], -2.93 (inactive) in [9] and -3.28 in assay [10]. For the same compound, the composite z-score in assay [2] is -0.101.

For `N#Cc1ccc(NN2C(C(O)c3cccs3)C=CC3C(=O)N(c4ccccc4)C(=O)C32)cc1` (stereo not given), the z-score is -0.127 (inactive) in assay [1]; 5.65 (inactive) in assay [3]; -0.131 (inactive) in assay [4]; 0.832 (inactive) in assay [5]; -0.741 (inactive) in assay [6]; 0.578 in [7]. The values for the z-score in assay [8], in assay [9] and in assay [10] were -2.12 (inactive), -5.34 (inactive) and -3.05, respectively. In addition, the composite z-score in assay [2] is 0.0262.

As for `COCCOC(=O)N1C(=O)[C@@]2(c3cc(C#CC4(O)CCCCCC4)ccc31)[C@H](C(=O)N1CCCCCCC1)[C@H]1C(=O)O[C@H](c3ccccc3)[C@H](c3ccccc3)N1[C@@H]2c1ccccc1OCCO`, the z-score in [1] was 0.139 (inactive); in [3] it was 1.04 (inactive); in assay [4], 1.53 (inactive); in assay [5], 1.05 (inactive); in assay [6], 1.07 (inactive); in assay [7], 0.535. In addition, the z-score in assay [8] is 0.528 (inactive); in assay [9], -0.409 (inactive); in [10], 1.29. The composite z-score in assay [2] came to 2.53.

For the compound `O=C(CS)NCCCCCCNC(=O)[C@H]1C[C@H]2C(=O)N3CCC[C@H]3C(=O)N2[C@H]1c1cccc(OCCO)c1`, the z-score is -1.17 (inactive) in assay [1]; 5.08 (inactive) in [3]; 0.331 (inactive) in [4]; -0.645 (inactive) in assay [5]; 0.253 (inactive) in assay [6]; 0.598 in assay [7]. For the same compound, the z-score was 1.25 (inactive) in assay [8], 0.799 (inactive) in [9] and 0.0469 in assay [10]. The composite z-score in assay [2] amounted to 0.105.
